Results published in PubChem BioAssay AID1159580 (chemical genetic matrix, 2015).
In all, about 5,500 compounds went through this assay and about 2,000 (36%) were called active. Roughly 18% stayed inconclusive and do not appear here. No stated cut-off is given here; in the data, active means normalized growth mostly below about 0.91 (no sharp cut-off); inconclusive means no clear call, values can overlap the other calls; inactive means mostly above about 0.92. The list shows a part of the results.

Assay: chemical genetic growth profiling, strain panel (AID 1159580);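 further: tested at 20 µM; growth read once vehicle control cultures reached saturation at 30 °C; 1 = growth at the plate median or of vehicle wells; lower values mean less growth of the strain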
Conditions: growth OD

Measured: normalized growth

CCOP(=S)(OCC)Oc1ccc2c(C)c(Cl)c(=O)oc2c1
inactive: S. cerevisiae deletion strains, locus YJR075W, strain HOC1, active compounds read low 0.945 | S. cerevisiae deletion strains, locus YKL009W, strain mrt4, active compounds read low 0.952 | S. cerevisiae deletion strains, locus YKL068W, active compounds read low 0.985 | S. cerevisiae deletion strains, locus YKL085W, strain MDH1 (second series), active compounds read low 0.982 | S. cerevisiae deletion strains, locus YKL085W, strain MDH1, active compounds read low 0.982 | S. cerevisiae deletion strains, locus YKL160W, strain elf1, active compounds read low 1 | S. cerevisiae deletion strains, locus YKL190W, strain CNB1, active compounds read low 0.983 | S. cerevisiae deletion strains, locus YKR001C, strain vps1, active compounds read low 0.981 | S. cerevisiae deletion strains, locus YKR026C, strain gcn3, active compounds read low 0.944 | S. cerevisiae deletion strains, locus YKR091W, strain srl3, active compounds read low 0.973 | S. cerevisiae deletion strains, locus YLL001W, strain dnm1, active compounds read low 0.988 | S. cerevisiae deletion strains, locus YLL026W, active compounds read low 0.946 | S. cerevisiae deletion strains, locus YLL041C, strain sdh2, active compounds read low 0.956 | S. cerevisiae deletion strains, locus YLR027C, strain aat2, active compounds read low 0.935 | S. cerevisiae deletion strains, locus YLR039C, strain RIC1, active compounds read low 0.94 | S. cerevisiae deletion strains, locus YLR058C, strain SHM2, active compounds read low 0.971 | S. cerevisiae deletion strains, locus YLR102C, strain apc9, active compounds read low 0.985 | S. cerevisiae deletion strains, locus YLR113W, strain HOG1, active compounds read low 0.936 | S. cerevisiae deletion strains, locus YLR221C, strain rsa3, active compounds read low 0.933 | S. cerevisiae deletion strains, locus YLR258W, strain gsy2, active compounds read low 0.969 | S. cerevisiae deletion strains, locus YLR262C, strain YPT6 (second series), active compounds read low 0.976 | S. cerevisiae deletion strains, locus YLR262C, strain YPT6, active compounds read low 0.929 | S. cerevisiae deletion strains, locus YLR268W, strain sec22, active compounds read low 0.965 | S. cerevisiae deletion strains, locus YLR320W, strain mms22, active compounds read low 0.914 | S. cerevisiae deletion strains, locus YLR330W, strain CHS5, active compounds read low 0.979 | S. cerevisiae deletion strains, locus YLR342W, strain FKS1 (second series), active compounds read low 1.01 | S. cerevisiae deletion strains, locus YLR342W, strain FKS1, active compounds read low 0.961 | S. cerevisiae deletion strains, locus YLR357W, strain rsc2, active compounds read low 0.972 | S. cerevisiae deletion strains, locus YLR370C, strain arc18, active compounds read low 0.944 | S. cerevisiae deletion strains, locus YLR371W, strain rom2, active compounds read low 0.993 | S. cerevisiae deletion strains, locus YLR384C, strain iki3, active compounds read low 0.983 | S. cerevisiae deletion strains, locus YLR418C, strain cdc73, active compounds read low 0.956 | S. cerevisiae deletion strains, locus YML016C, strain PPZ1, active compounds read low 0.983 | S. cerevisiae deletion strains, locus YML032C, strain rad52, active compounds read low 0.979 | S. cerevisiae deletion strains, locus YML120C, strain ndi1, active compounds read low 0.962 | S. cerevisiae deletion strains, locus YML124C, strain tub3, active compounds read low 0.986 | S. cerevisiae deletion strains, locus YMR058W, strain fet3, active compounds read low 0.957 | S. cerevisiae deletion strains, locus YMR078C, strain ctf18, active compounds read low 0.979 | S. cerevisiae deletion strains, locus YMR125W, strain sto1, active compounds read low 0.97 | S. cerevisiae deletion strains, locus YMR129W, active compounds read low 0.97 | S. cerevisiae deletion strains, locus YMR205C, strain PFK2, active compounds read low 0.955 | S. cerevisiae deletion strains, locus YMR223W, strain ubp8, active compounds read low 0.987 | S. cerevisiae deletion strains, locus YMR231W, strain pep5, active compounds read low 0.948 | S. cerevisiae deletion strains, locus YMR263W, strain SAP30, active compounds read low 0.972 | S. cerevisiae deletion strains, locus YMR307W, strain GAS1, active compounds read low 0.894 | S. cerevisiae deletion strains, locus YNL067W, strain RPL9B, active compounds read low 0.981 | S. cerevisiae deletion strains, locus YNL071W, strain lat1, active compounds read low 0.944 | S. cerevisiae deletion strains, locus YNL128W, strain TEP1, active compounds read low 0.952 | S. cerevisiae deletion strains, locus YNL153C, strain GIM3, active compounds read low 0.972 | S. cerevisiae deletion strains, locus YNL183C, strain NPR1, active compounds read low 0.974 | S. cerevisiae deletion strains, locus YNL209W, strain ssb2, active compounds read low 0.957 | S. cerevisiae deletion strains, locus YNL233W, strain BNI4, active compounds read low 0.959 | S. cerevisiae deletion strains, locus YNL248C, strain rpa49, active compounds read low 0.96 | S. cerevisiae deletion strains, locus YNL250W, strain rad50, active compounds read low 0.98 | S. cerevisiae deletion strains, locus YNL271C, strain bni1, active compounds read low 0.99 | S. cerevisiae deletion strains, locus YNL298W, strain CLA4, active compounds read low 0.979 | S. cerevisiae deletion strains, locus YNL307C, strain MCK1, active compounds read low 0.981 | S. cerevisiae deletion strains, locus YNL322C, strain KRE1 (second series), active compounds read low 0.932 | S. cerevisiae deletion strains, locus YNL322C, strain KRE1, active compounds read low 0.981 | S. cerevisiae deletion strains, locus YNR049C, strain mso1, active compounds read low 0.954 | S. cerevisiae deletion strains, locus YNR052C, strain pop2, active compounds read low 0.994 | S. cerevisiae deletion strains, locus YOL006C, strain TOP1, active compounds read low 0.884 | S. cerevisiae deletion strains, locus YOL012C, strain htz1 1.3 | S. cerevisiae deletion strains, locus YOL147C, strain pex11, active compounds read low 0.993 | S. cerevisiae deletion strains, locus YOR001W, strain rrp6, active compounds read low 0.95 | S. cerevisiae deletion strains, locus YOR061W, strain CKA2, active compounds read low 0.961 | S. cerevisiae deletion strains, locus YOR069W, strain VPS5, active compounds read low 0.979 | S. cerevisiae deletion strains, locus YOR070C, strain gyp1, active compounds read low 0.994 | S. cerevisiae deletion strains, locus YOR080W, strain dia2, active compounds read low 0.959 | S. cerevisiae deletion strains, locus YOR083W, strain WHI5, active compounds read low 0.991 | S. cerevisiae deletion strains, locus YOR106W, strain vam3, active compounds read low 0.939 | S. cerevisiae deletion strains, locus YOR136W, strain idh2, active compounds read low 0.977 | S. cerevisiae deletion strains, locus YOR144C, strain elg1, active compounds read low 0.985 | S. cerevisiae deletion strains, locus YOR184W, strain ser1, active compounds read low 0.976 | S. cerevisiae deletion strains, locus YOR231W, strain MKK1, active compounds read low 1.03 | S. cerevisiae deletion strains, locus YOR265W, strain rbl2, active compounds read low 0.94 | S. cerevisiae deletion strains, locus YOR270C, strain vph1, active compounds read low 0.904 | S. cerevisiae deletion strains, locus YOR290C, strain snf2, active compounds read low 0.928 | S. cerevisiae deletion strains, locus YOR316C, strain cot1, active compounds read low 0.971 | S. cerevisiae deletion strains, locus YPL051W, strain arl3, active compounds read low 0.963 | S. cerevisiae deletion strains, locus YPL055C, strain LGE1, active compounds read low 0.948 | S. cerevisiae deletion strains, locus YPL078C, strain atp4, active compounds read low 0.982 | S. cerevisiae deletion strains, locus YPL106C, strain sse1, active compounds read low 0.957 | S. cerevisiae deletion strains, locus YPL240C, strain hsp82, active compounds read low 0.95 | S. cerevisiae deletion strains, locus YPL241C, strain CIN2, active compounds read low 0.982 | S. cerevisiae deletion strains, locus YPL256C, strain CLN2, active compounds read low 1.03 | S. cerevisiae deletion strains, locus YPR119W, strain clb2, active compounds read low 0.983 | S. cerevisiae deletion strains, locus YPR141C, strain kar3, active compounds read low 0.951 | S. cerevisiae deletion strains, locus YPR163C, strain tif3, active compounds read low 0.987 | S. cerevisiae deletion strains, locus YPR167C, strain met16, active compounds read low 0.99 | S. cerevisiae deletion strains, strain wtn01, active compounds read low 0.989 | S. cerevisiae strains, strain wild type, active compounds read low 0.981
